Source: the supplement of paper PMC11219838
Unmarked numbers belong to inactive results.

test system: Caenorhabditis elegans L1 (N2); assay: survival and reproduction score of C. elegans L1 (0: 0-10 living worms, 1: 11-20, 2: 21-50, 3: >50, 4: overgrown) (score 0-4); higher = more worms, less nematicidal, active = 1 or less; extreme values may be limits of the assay; settings: 60 µM; 6 days; temperature: 20 °C
Procedure, shortened: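 Synchronized C. elegans N2 L1s (about 20 per well) were grown in 96-well plates in liquid NGM with E. coli HB101 and compound at 60 µM final (0.6% v/v DMSO), shaken sealed at 200 rpm and 20 °C for 6 days. The ordinal score for survival and reproduction counted living worms per well under a dissection microscope. The scale ran 0 (0–10 worms) to 4 (overgrown, starved), averaged over two biological replicates.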

Row | SMILES | survival and reproduction score
1 | COc1ccc(-c2nnc(SCc3ccc(C#N)cc3)o2)cc1 | 4
2 | Cc1cnc(NC(=O)CSc2nnc(-c3cccc(Cl)c3)o2)s1 | 4
3 | CCc1nnc(NC(=O)CSc2nnc(-c3ccc(Cl)cc3Cl)o2)s1 | 4
4 | Brc1ccc(-c2noc(-c3ccco3)n2)o1 | 4
5 | Ic1ccc(OCc2nc(-c3ccncc3)no2)cc1 | 4
6 | c1cncc(-c2noc(COc3cccc4ccccc34)n2)c1 | 4
7 | Cc1cc(OCc2nc(-c3ccncc3)no2)c(C)cc1Br | 4
8 | CC(C)(C)c1ccc(-c2nnc(SCc3cccc(C#N)c3)o2)cc1 | 3.5
9 | CCOC(=O)c1c(NC(=O)CSc2nnc(-c3ccc(Cl)cc3)o2)sc(C(C)=O)c1C | 4
10 | COc1cccc(NC(=O)CSc2nnc(-c3ccc(C)cc3)o2)c1 | 4
11 | COc1ccc(-c2nnc(SCc3cccc(C#N)c3)o2)cc1 | 4
12 | c1ccc(-c2noc(COc3ccc4c(c3)CCCC4)n2)cc1 | 4
13 | Brc1ccccc1-c1nc(-c2ccccc2)no1 | 0 (active)
14 | Brc1ccccc1-c1nc(-c2ccc3c(c2)OCO3)no1 | 4
15 | Clc1ccc(OCc2nc(-c3cccnc3)no2)c(Cl)c1 | 4
16 | O=C(CSc1nnc(-c2ccc(Br)cc2)o1)Nc1cccc2ccccc12 | 4
17 | Cc1ccccc1OCc1nc(-c2cccs2)no1 | 1 (active)
18 | COc1ccccc1-c1nnc(SCC(=O)Nc2ccc(Br)cn2)o1 | 4
19 | Cc1ccc(OCc2nc(-c3ccncc3)no2)cc1C | 4
20 | NC(=O)COc1ccccc1-c1nc(-c2ccccc2Cl)no1 | 4

Row | SMILES | survival and reproduction score
21 | Fc1ccc(-c2nc(-c3cccc(C(F)(F)F)c3)no2)cc1 | 4
22 | COc1ccccc1OCc1nc(-c2cccc(Br)c2)no1 | 4
23 | COc1nc(-c2ccc(Cl)cc2)ccc1-c1noc(C)n1 | 4
24 | Cc1ccc(C(=O)Nc2ccccc2-c2nc(-c3cccnc3)no2)cc1C | 4
25 | Cc1ccc(-c2nnc(SCc3ccc(Br)cc3)o2)cc1 | 4
26 | Clc1ccc(OCc2nc(-c3ccccc3)no2)c(Cl)c1 | 0 (active)
27 | CCOC(=O)c1sc(NC(=O)CSc2nnc(-c3ccc(Cl)cc3)o2)c(C(=O)OCC)c1C | 4
28 | c1ccc(COc2cccc(-c3nc(-c4ccncc4)no3)c2)cc1 | 4
29 | Clc1ccc(-c2nnc(SCc3ccccc3)o2)cc1 | 4
30 | Cc1ccc(C)c(-c2nc(-c3cccnc3)no2)c1 | 0 (active)
31 | O=C(CSc1nnc(-c2ccco2)o1)Nc1cc(Cl)ccc1Cl | 4
32 | COc1cccc(-c2noc(COc3cccc(C)c3C)n2)c1 | 2
33 | CN(C)C(=O)c1ccccc1-c1nc(-c2ccccc2Cl)no1 | 4
34 | Cc1ccc(-c2nc(-c3ccccc3)no2)cc1C | 4
35 | Clc1ccc(CSc2nnc(-c3ccc(Cl)cc3)o2)cc1 | 4
36 | COc1ccccc1-c1nnc(SCC(=O)Nc2nc(C)cs2)o1 | 4
37 | COc1cccc(-c2noc(COc3ccccc3Cl)n2)c1 | 4
38 | COc1ccc(Cl)cc1NC(=O)CSc1nnc(-c2ccc(Br)cc2)o1 | 4
39 | Fc1cccc(-c2nc(-c3cccnc3)no2)c1 | 0 (active)
